Laboratory results taken from PubChem BioAssay AID1530 (NMMLSC, 2009).
Several values for one entry are separate records, joined by “and”; a condition that tells them apart may be missing. Identical values can stand only once. The campaign covered roughly 290,000 compounds. About 1,000 (0.34%) were called active. This excerpt belongs to a sample that is enriched for actives. A number with no mark means an inactive call. Rule as the data show it: active = percent response above about 24% (passing the limit was not always enough); inactive = the rest.

System: MEKK2 (MAP3K2) mutant PB1 domain binding to MEK5, human
Experiment: MEK5 binding signal on mutant MEKK2 PB1, primary screen, biochemical, multiplex bead flow cytometry, Alexa488-MEK5 (AID 1530)
Details: at 10 µM, active compounds read high

SMILES	percent response
CN(C)CCCNC(=S)NCc1ccc(Cl)cc1	13%
CC(=O)c1ccc(S(=O)(=O)N2CCC3(CC2)OCCO3)cc1	-1%
C/C(=N\NC(=O)c1ccoc1C)c1ccccc1O	3%
O=C(CN(C(=O)CCC(=O)Nc1nccs1)c1ccc(F)cc1)NCc1ccc2c(c1)OCO2	-3%
Cc1ccc(C(=O)NCCN2CCOCC2)cc1C	-1%
O=c1c2c3c(sc2n(CCN2CCCC2)c(=O)n1Cc1ccccc1)CCCCC3	1%
CC(=O)c1ccc(S(=O)(=O)N2CCN(c3nc4c(C)c(C)ccc4cc3C#N)CC2)cc1	1%
Cc1cc2oc(=O)cc(CN3CCN(S(=O)(=O)c4cccs4)CC3)c2cc1C(C)C	0%
CN(C)CCCNC(=O)c1cc(C(=O)Cc2ccc(Cl)cc2)c[nH]1	27% (active)
CCCN1CCN(C(=O)CCCNC(=O)c2ccc(Cl)cc2)CC1	-2%
COc1ccc(-c2ccc(CNCCCN3CCOCC3)o2)cc1Cl	2%
Cc1ccc(S(=O)(=O)NCC(=O)N2CCOCCOCCOCCOCC2)cc1	-7%
Cc1c(C(=O)N2CCN(c3ccc(F)cc3)CC2)oc2c1C(=O)CCC2	0%
CCN(CC(=O)Nc1ccc2c(c1)OCO2)S(=O)(=O)c1ccccc1	-3%
CN(C)CCCNC(=S)N1CCC(c2nc3ccccc3[nH]2)CC1	4%
COc1ccc(N(CC(=O)Nc2ccc(F)c(F)c2)S(=O)(=O)c2c(C)[nH]c(=O)[nH]c2=O)cc1	-7%
OCCNc1nc(Nc2ccc(Cl)c(Cl)c2)nc2ccccc12	31% (active)
Cc1ccc(C(=O)c2coc3ccc(O)c(CN(C)C)c23)cc1	11%
CCCc1cc(=O)[nH]c(SCC(=O)N2C(C)CCCC2C)n1 (stereo not drawn)	12%
COc1ccc(C)cc1N(C(=O)Cn1nnc(-c2ccc(C)o2)n1)C(C(=O)NC1CCCC1)c1ccncc1 (stereo not drawn)	-2%
Cc1ccc(OCc2nc3ccccc3n2C)cc1	-2%
O=C(Cn1ncc2c3ccccc3n(Cc3ccccc3)c2c1=O)NCCCN1CCOCC1	4%
CC1(C)C=Cc2c(ccc3c2OC[C@@H](c2ccc(O)cc2O)C3)O1	2%

SMILES	percent response
O=C(CCc1nnc2ccc(NCCCN3CCCC3=O)nn12)NCc1ccccc1Cl	6%
COc1cccc(OCC(=O)Nc2ccccc2C(N)=O)c1	9%
CCCCOC(=O)Cn1c(=N)n(CCN(CC)CC)c2ccccc21	1%
CN1CCN(CCCNC(=O)c2ccc(/C=C3\Oc4ccccc4N(Cc4ccc(Cl)cc4)C3=O)cc2)CC1	48% (active)
Cc1cccc(CCNC(=O)Cn2ncc3c([nH]c4ccc(C)cc43)c2=O)c1	-4%
Cc1ccc(S(=O)(=O)NC(=O)N2CCCC(C)(C)C2)cc1	24% (active)
CC1CCN(C(=O)CCc2nnc3ccc(NCc4ccco4)nn23)CC1	0%
CCOc1ccc(C(=O)Nc2c3c(nn2-c2ccccc2)CS(=O)(=O)C3)cc1	6%
CCOC(=O)N1CCN(Cc2nnc(-c3ccccc3Cl)o2)CC1	8%
CCCC(=O)N1CCN(c2nnc(-c3ccc(C)cc3)c3ccccc23)CC1	0%
Cc1c(CCOC(=O)c2cc([N+](=O)[O-])ccc2Cl)sc[n+]1CCCCS(=O)(=O)[O-]	-1%
COc1ccc(Br)cc1CN(C)CC(=O)Nc1cc(Cl)cc(Cl)c1	1%
Cc1ccc(NC(=O)COC(=O)C2C3CC4OC(=O)C2C4C3)cc1Cl (stereo not drawn)	5%
Cc1[nH]n(C(N)=S)c(=O)c1N=Nc1ccc(Cl)cc1Cl	2%
CC1COc2ccccc2N1C(=O)c1ccc(F)cc1 (stereo not drawn)	1%
O=C(NC1CCCC1)C1CC(=O)N(c2ccc(F)cc2)C1 (stereo not drawn)	0%
CCOc1ccc(NC(=O)CCCCCN2C(=O)[C@@H]3Cc4ccccc4CN3C2=O)cc1	0%
COc1ccc(C=C(C#N)C#N)c(CSc2ccccn2)c1	11%
CC(C)CC(=O)N1CCN(Cc2cccc(Cl)c2)CC1	9%
CC1CCCC(C)N1C(=O)CSc1nnnn1C1CCCC1 (stereo not drawn)	-3%
CCCCNC(=O)N1CCCC(N(C)CCc2ccc(OC)c(OC)c2)C1 (stereo not drawn)	24% (active)
CN(C)S(=O)(=O)c1ccc(N/C=C(\[N+](=O)[O-])S(=O)(=O)c2ccccc2)cc1	-3%
CCOc1cc(CN2CCN(C(=O)CC(C)C)CC2)ccc1OC	2%

SMILES	percent response
O=C(Nc1ccc(Cl)cn1)c1cnn2cccnc12	26% (active)
O=C(Nc1nc2ccc([N+](=O)[O-])cc2s1)c1ccc(S(=O)(=O)N2CCCc3ccccc32)cc1	-5%
CCOC(=O)C1Nc2ccc(C(F)(F)F)cc2C2C=CCC12 (stereo not drawn)	0%
CN(C)CCCN(C(=O)c1ccc(S(=O)(=O)N2CCCc3ccccc32)cc1)c1nc2ccc(F)cc2s1	65% (active)
CC(=O)c1cccc(OCc2cc(C(=O)NC(C)Cc3cccnc3)no2)c1 (stereo not drawn)	10%
CC1CCCCN1C(=O)Cn1c(=O)oc2cc(S(=O)(=O)N3CCCCC3)ccc21 (stereo not drawn)	2%
Cc1nc(-c2ccccc2)sc1C1(C)CC(c2cccnc2)=NO1 (stereo not drawn)	-3%
Cc1ccc(NC(=O)COc2ccc(-n3ccnc3)cc2)cc1Cl	27% (active)
CCCN(CCC)c1nc2c(C)cccn2c(=O)c1/C=C1/SC(=S)N(Cc2ccco2)C1=O	147% (active)
O=C(CC1SCCNC1=O)Nc1ccc(Cl)cc1 (stereo not drawn)	-10%
O=c1[nH]c(N2CCOCC2)nc2ccccc12	5%
COc1ccc(-c2nnc(NC(=O)CS(=O)(=O)c3ccc(Cl)cc3)o2)c(OC)c1	2%
CCCCCCCCCCOC(=O)Cn1c(COc2ccc(C)cc2)[n+](C)c2ccccc21	91% (active)
Cc1ccc2nc(-c3ccc(NC(=O)c4cccnc4)cc3)oc2c1	0%
Cc1c(CCO)sc[n+]1CC(=O)OC12CC3CC(CC(C3)C1)C2	0%
CC1(C)Cc2ccccc2/C(=C/C(=O)c2ccccc2)N1	3%
COCCNC(=O)/C(C#N)=C/c1nc(N(C)C)n(-c2ccc(F)cc2)c1Cl	63% (active)
O=C(NNS(=O)(=O)c1ccc([N+](=O)[O-])cc1)C1CCCCC1	7%
COCCNC(=O)/C(C#N)=C/c1cccc(OCc2ccccc2)c1	2%
Cc1noc(C)c1C(=O)NCCc1ccc(S(N)(=O)=O)cc1	2%
CCn1c(CNC(=O)c2cc(OC)c(OC)c(OC)c2)cc2cc(C)ccc21	-6%
O=C(Nc1ccc(Cl)cn1)c1ccc2c(c1)OCCO2	-5%
NS(=O)(=O)c1ccc2nc(NC(=O)C3=COCCO3)sc2c1	-4%

SMILES	percent response
CN1CCN(c2ccc(S(=O)(=O)N3CCCCC3)cc2NC(=O)Cc2ccccc2F)CC1	0%
CCN(CC)CCN(C(=O)c1ccc(S(=O)(=O)N2CCOCC2)cc1)c1nc2cc3c(cc2s1)OCCO3	11%
CCn1c(=N)n(CC(=O)c2cccc(OC)c2)c2ccccc21	-9%
CN(C)c1nc(Nc2ccc(Cl)c(Cl)c2)nc(N(C)C)n1	0%
COCCCNC(=S)N1CCN(c2nc(-c3cccc(OC)c3)cs2)CC1	-4%
C=CCC1=C/C(=C\c2c(N)n3nc(CC(=O)N4CCOCC4)sc3nc2=O)C=C(OC)C1=O	-5%
O=C(NC(Cc1ccc(O)cc1)C(=O)O)/C(=C/c1ccccc1)NC(=O)c1ccccc1 (stereo not drawn)	4%
CCCCCCCCCCOC(=O)Cn1c(COc2cccc(OC)c2)[n+](C)c2ccccc21	81% (active)
CCOC(=O)c1cccc(NC(=O)c2ccc(F)cc2F)c1	-1%
COc1ccc(CCNC(=O)C2CCCN2C(=O)Nc2ccccc2)cc1OC (stereo not drawn)	5%
O=C(CCc1nnc2ccc(NCc3ccccc3Cl)nn12)NCC1CCN(C2CCCC2)C1 (stereo not drawn)	26% (active)
CN(C)CCCN(C(=O)COc1ccccc1)c1nc2c(Cl)cccc2s1	87% (active)
COc1ccc(-n2nc(C(=O)NCC(=O)N3CCCCCC3)c3ccccc3c2=O)cc1Cl	6%
Cc1ccc(C)c(OCCC(=O)OCC(=O)N2CCN(c3ccccc3)CC2)c1	-5%
O=C(NCCN1CCOCC1)[C@H](Cc1ccccc1)N1C(=O)c2ccccc2C1=O	26% (active)
Fc1ccc(-c2ccc(CNCc3ccccn3)o2)cc1Cl	25% (active)
CC(C)CC(=O)N1CCN(Cc2ccccc2Br)CC1	24% (active)
COc1ccc(CCN(C)C(=O)C2CCCN(Cc3ccc(OC)c(OC)c3)C2)cc1OC (stereo not drawn)	3% and 10%
CCOc1ccc2nc(N(CCCN(C)C)C(=O)c3ccc(C(=O)c4ccccc4)cc3)sc2c1	19%
O=C(NCCCN1CCCCCC1)C1CC(=O)N(C2CCCC2)C1 (stereo not drawn)	31% (active)
Cc1ccc2c(c1)C1CN(C)CCC1N2C(=O)c1ccccc1NS(=O)(=O)c1ccc(F)cc1C (stereo not drawn)	-2%
C/C(=N\NC(=O)c1ccc(NS(=O)(=O)c2cccs2)cc1)c1ccc2ccccc2c1	-4%
CN(C(=O)CN1C(=O)CCSc2ccc(S(=O)(=O)N3CCCC3)cc21)c1ccccc1	1%

SMILES	percent response
COc1ccc(NC(=O)C2=CC(c3ccc(OC)c(OC)c3)=NS(=O)(=O)N2C)cc1	-4%
Cc1ccc2nc(-c3ccc(NC(=O)CN(C)S(=O)(=O)c4ccccc4)cc3)sc2c1	-5%
CC(=O)Nc1ccc(Nc2c3ccccc3nc3ccccc23)cc1	3%
OC(CNCC1CCCO1)Cn1c2ccc(Br)cc2c2cc(Br)ccc21 (stereo not drawn)	40% (active)
CN1CCN(/N=C/c2ccc(C#N)cc2)CC1	134% (active)
CCOC(=O)N1CCN(C(=O)C2CCN(S(=O)(=O)c3cc(Cl)ccc3OCC)CC2)CC1	5%
O=[N+]([O-])c1ccc2nc(-c3ccccn3)[nH]c2c1	-17%
CCC1=Nc2cc(C(=O)NCCN3CCCC3)ccc2Sc2ccc(C)cc21	15%
CCCNC(=O)COc1coc(CN2CCN(Cc3ccccc3)CC2)cc1=O	10%
CN1CCN(/N=C/c2ccc(-c3ccc([N+](=O)[O-])cc3)o2)CC1	-2%
Cc1cccc(NC(=O)Cc2ccc(Br)cc2)n1	4%
CC1Sc2ccc(S(=O)(=O)CCC(=O)NCc3ccccc3Cl)cc2NC1=O (stereo not drawn)	11%
Cc1ccc(S(=O)(=O)NC(=O)N2CCCN(Cc3ccc(F)cc3)CC2)cc1	-4%
Cc1ccc(C)c(S(=O)(=O)Nc2cccc(-n3cnnn3)c2)c1	-1%
Clc1ccc2nc(CSc3ccccc3)cn2c1	2%
CCSc1nc2sc3c(c2c(=O)n1-c1ccc(C)cc1)CCN(C)C3	3%
c1ccc(Nc2nc(N3CCOCC3)c3ccccc3n2)cc1	38% (active)
CCC(=O)c1ccc(OCC(=O)Nc2ccc3nc(C)sc3c2)cc1	-22%
COc1cc(C(C(=O)NC2CCCC2)N(C(=O)c2ccco2)c2ccccc2C(C)=O)cc(OC)c1OC (stereo not drawn)	6%
O=S(=O)(NC1CCCCC1N1CCC(O)CC1)c1ccc(Cl)cc1 (stereo not drawn)	2%
C/C=C/C(=O)OCc1csc(CC(=O)Nc2ccccc2C)n1	-6%
